Screens from PubChem BioAssay.
In the library only some 2.1% were active in any assay of this set; here they are far more common.
Calpain2 inh: inhibitors of pig calpain II, primary screen, biochemical, fluorogenic peptide substrate, 1536-well; 0.37% of 220,000 active; AID 1236, 2008; purified calpain II, 30 min; inhibition, % at 16 µM;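 active means inhibition above about 50%, limit read from the data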
Arbovirus inh: antivirals against arbovirus infection, primary screen, cell-based, full library, 10K replicate subset | arbovirus infection cell-based antiviral screen | inhibition, % at 10 µM | 0.37% of 200,000 active | AID 1251, 2008; in the data active means inhibition above about 30%
HSV replic up: enhancers of HSV replication in host cells, fold increase, host cell viability; HSV replication augmentation in cells; maximum fold increase; 0.005% of 220,000 active; AID 1956, 2009; in the data active means maximum fold increase above about 1.5; tested in PC3 cells
Efa HMGR inh: inhibitors of E. faecalis class II HMGR, primary screen, biochemical, Enterococcus faecalis | HMG-CoA reductase (Enterococcus faecalis, mvaE) | purified E. faecalis HMGR, NADPH absorbance 340 nm kinetic | inhibition, % at 10 µM | 0.41% of 190,000 active | AID 1066, 2008;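 active means inhibition above a set limit, the median over all tested compounds plus 3 SD, cut at about 9.5% in these data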;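 further: enzyme runs in reverse so mevalonate oxidation gives rising NADPH absorbance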
ROMK mod: ROMK potassium channel modulators, primary screen, cell-based, thallium flux, MLSMR library | AID 1918, 2009 | B-score at 10 µM | Tet-inducible ROMK, thallium flux fluorescence; actives lie on both sides | 2% of 130,000 active | ATP-sensitive inward rectifier potassium channel 1 (Homo sapiens), P48048;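 active means signal ratio slope over the read window, or its plate-corrected B-score, at least 3 SD from the plate mean, either direction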;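 further: B-score of the F/F0 ratio slope over 7 to 12 s after thallium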
Target sequence (P48048 whole entry, looked up): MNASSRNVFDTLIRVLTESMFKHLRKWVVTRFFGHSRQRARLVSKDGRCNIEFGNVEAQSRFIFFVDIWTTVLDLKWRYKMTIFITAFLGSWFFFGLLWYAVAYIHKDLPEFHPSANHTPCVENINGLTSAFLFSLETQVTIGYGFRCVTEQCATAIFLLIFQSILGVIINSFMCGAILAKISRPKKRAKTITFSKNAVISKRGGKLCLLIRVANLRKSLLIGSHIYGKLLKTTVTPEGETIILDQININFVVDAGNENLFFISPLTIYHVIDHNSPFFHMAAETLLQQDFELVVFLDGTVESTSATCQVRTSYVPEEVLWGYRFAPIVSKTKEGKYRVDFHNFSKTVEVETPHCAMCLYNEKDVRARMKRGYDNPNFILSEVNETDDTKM
Of the large screens only hits and unclear results are named; the others gave an inactive call.

Cc1nc(SCC(=O)NC(C)c2ccccc2)c2oc3ccccc3c2n1 (configuration not stated)	Calpain2 inh 57 (no result: ROMK mod)
N#Cc1cnn(-c2ccccc2)c1NC(=O)CN1CCN(c2ccccc2)CC1	none (no result: Arbovirus inh, Efa HMGR inh, ROMK mod)
CC(=O)NCC(=O)OCC(=O)Nc1ccc(C(C)=O)cc1	none (no result: HSV replic up)
N#CC1=C(N)C(C#N)(C#N)C(c2cccnc2)C2CCCC=C12 (configuration not stated)	none (no result: ROMK mod)
Cc1ccc(-c2ccc(/C=C3\SC(N4CCOCC4)=NC3=O)o2)cc1	Efa HMGR inh 11.6
O=C(O)c1cccc(N2C(=O)/C(=C/c3ccc(SCc4ccc(Cl)cc4)o3)SC2=S)c1	Calpain2 inh 69.3, ROMK mod -4.23
C=C(C)COc1ccc(-c2[nH]ncc2Oc2cccc(OC)c2)c(O)c1	Calpain2 inh 57
COc1ccc(NC(=S)N/N=C/c2cccn2Cc2ccc(F)cc2Cl)cc1	ROMK mod 1.35
Cc1cc(C)cc(N2C(=O)CCN(Cc3ccccc3)C2=O)c1	none (no result: Arbovirus inh, Efa HMGR inh)
CCOC(=O)N/N=C(/C)c1cccc(-n2cnnn2)c1	none
N#Cc1c(-c2ccccc2)nc(SCC(=O)N(c2ccccc2)c2ccccc2)[nH]c1=O	Arbovirus inh 33.1 (no result: ROMK mod)
C=CCOC(=O)c1cn(CC)c2nc(C)ccc2c1=O	none
CCOc1ccccc1C(=O)N1c2ccccc2Sc2ccccc21	Calpain2 inh 55
O=C(CCCSc1nc2ccccc2[nH]1)N1CCN(c2ccc([N+](=O)[O-])cc2)CC1	ROMK mod -5.4
Nc1sc2c([n+]1CCCS(=O)(=O)[O-])CCCC2	none (no result: ROMK mod)
Cn1c(NCc2ccccc2)nc2c1c(=O)n(Cc1ccc(Br)cc1)c(=O)n2C	Calpain2 inh 77.5
Cc1cc(C(=O)NCc2ccc(S(N)(=O)=O)cc2)ccc1[N+](=O)[O-]	none
Cc1cc(NC(=O)CN2C(=O)c3ccccc3C2=O)no1	none (no result: Arbovirus inh, Efa HMGR inh)
Cc1[nH]c2ccccc2c1CCN(Cc1cccnc1)C(=S)Nc1ccc(F)cc1	Calpain2 inh 64
O=C(COc1ccc(-c2nnc(N3CCCCC3)c3ccccc23)cc1)N1CCCCC1	ROMK mod -3.2
CCc1ccccc1NC(=S)N(CCOC)C(C)c1ccco1 (configuration not stated)	none (no result: Arbovirus inh, Efa HMGR inh, ROMK mod)
O=C(Nc1ccccc1C(=O)O)c1ccc(Br)c(S(=O)(=O)NCc2ccccc2)c1	Arbovirus inh 31.1
O=C(Nc1cccc2oc(=O)ccc12)c1ccc([N+](=O)[O-])cc1[N+](=O)[O-]	Calpain2 inh 64
CCC(=O)N1CC2(C)CN(C(=O)CC)CC(C)(C1)C2	none
Cc1ccc(NC(=O)c2ccc3nc[nH]c3c2)c(O)c1	Efa HMGR inh 16.1
Cc1cc2c(cc1S(=O)(=O)Nc1cccc(F)c1C)NC(=O)CO2	none
C=CCNC(=O)C1CC1(c1ccccc1)c1ccccc1 (configuration not stated)	none (no result: HSV replic up)
CC1CCN(C(=O)C2CCN(S(=O)(=O)c3cc(Cl)ccc3Cl)CC2)CC1	none (no result: Arbovirus inh, Efa HMGR inh, ROMK mod)
CC[C@@H]1C=C(C)C[C@H](C)C[C@H](OC)[C@H]2O[C@@](O)(C(=O)C(=O)N3CCCC[C@H]3C(=O)O[C@H](/C(C)=C/[C@@H]3CC[C@@H](O)[C@H](OC)C3)[C@H](C)[C@@H](O)CC1=O)[C@H](C)C[C@@H]2OC	ROMK mod -3.55
CC(C)CSC1=NSC2=NC(=O)/C(=C\c3ccccc3)C(=N)N12	ROMK mod 1.8
O=C1S/C(=C/c2ccc(N3CCOCC3)o2)C(=O)N1Cc1ccc(F)cc1	HSV replic up inconclusive (no result: ROMK mod)
O=C(CC1(O)C(=O)Nc2ccccc21)c1ccccc1O (configuration not stated)	none (no result: ROMK mod)
CCOC(=O)CSc1nc2sc3c(c2c(=O)n1C1CCCCC1)CCN(C)C3	ROMK mod -3.52
CCn1c(SCc2nc3scc(-c4ccccc4)c3c(=O)[nH]2)nnc1-c1cccs1	none (no result: ROMK mod)
Cc1csc2c(N3CCC(C(=O)O)CC3)ncnc12	none (no result: Arbovirus inh, Efa HMGR inh)
Cc1cc2nc(C)c3c(n2n1)CCC3	none
Cc1ccc(NC(=O)c2ccc(C(C)(C)C)cc2)cc1-n1cnnn1	Calpain2 inh 62 (no result: ROMK mod)
O=C(NNC(=S)NC1CCCCC1)c1ccc(Cl)s1	Arbovirus inh 38.3
CC(C)CCNC(=O)CCS(=O)(=O)c1cccc2nonc12	none (no result: ROMK mod)
